The entries come from a sample that favours hits as a whole.
LmPK inhibitor: inhibitors of Leishmania mexicana pyruvate kinase; Q27686; purified LmPK, Kinase-Glo ATP luminescence, 1 h; Potency, µM (highest dose often 57.5 µM), most hits filed as inhibitors; 290,000 compounds, 0.37% hits; AID 1721
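Purified LmPK (0.1 nM) converted ADP (0.1 mM) to ATP with PEP (0.5 mM) in imidazole buffer pH 7.2 with KCl and MgCl2, 1 h at room temperature. ATP was read by Kinase-Glo luminescence; data normalized to uninhibited and no-enzyme controls.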
FBPA Giardia inh: inhibitors of Giardia lamblia fructose-1,6-bisphosphate aldolase | purified Giardia FBPA | 290,000 compounds, 0.71% hits | A8B2U2 | AID 2451 | Potency, µM (series often up to 59.6 µM), actives largely listed as inhibitors; further: nearly all actives have a fitted effect of over 55% in size
Target sequence (A8B2U2 whole entry, looked up): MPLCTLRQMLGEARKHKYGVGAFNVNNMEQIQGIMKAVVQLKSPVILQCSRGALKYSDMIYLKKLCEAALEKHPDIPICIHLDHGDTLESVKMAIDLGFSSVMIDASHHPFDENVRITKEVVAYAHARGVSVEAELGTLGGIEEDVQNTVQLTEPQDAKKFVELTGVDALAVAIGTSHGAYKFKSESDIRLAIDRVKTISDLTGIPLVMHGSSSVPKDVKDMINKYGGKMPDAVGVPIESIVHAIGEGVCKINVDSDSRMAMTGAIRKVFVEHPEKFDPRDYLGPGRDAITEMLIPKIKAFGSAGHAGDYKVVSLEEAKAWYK
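40 nM FBPA preincubated 10 min at RT with compound (up to 57.5 uM final), then substrate plus GAPDH/TPI/NAD/arsenate coupling and diaphorase/resazurin added. Fluorescence read after 20 min at RT, 525/598 nm.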
Shiga toxin inh: inhibitors of Shiga toxin in Vero cells | 290,000 compounds, 9.2% hits | AID 2315 | Vero cells, Shiga toxin protein synthesis inhibition reporter | inhibition, % at 38.7 µM; in the data active means inhibition mostly above about 28%, no sharp cut-off; inactive means mostly below about 43%
Sm TGR block: blocks Schistosoma mansoni thioredoxin glutathione reductase; Q962Y6; purified TGR, DTNB reduction, TNB absorbance 405 nm; Potency, µM (titrated, usually from 114 µM), most hits filed as inhibitors; 360,000 compounds, 3% hits; further: nearly all actives have a fitted effect of over 60% in size
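First, TGR (20 nM dispensed) and NADPH were mixed with compound. Second, a 15 min room-temperature incubation followed. Third, further NADPH and then DTNB were added to start the reaction. Finally, TNB absorbance was monitored kinetically.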
TbPYK inhibitor: inhibitors of Trypanosoma brucei pyruvate kinase; Potency, µM (titrated, usually from 76.8 µM), usual class: inhibitors; Q57TT1; 410,000 compounds, 0.12% hits; TbPYK enzyme, Kinase-Glo Plus ATP luminescence, 45 min; further: nearly all actives have a fitted effect of over 50% in size
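Quantitative HTS: titrated library compounds versus trypanosomal pyruvate kinase in TEA buffer (pH 7.2) containing KCl, MgCl2, BSA and Tween-20. Reactions were initiated with ADP, 130 uM final. Kinase-Glo Plus luminescence was read after 45 min at RT.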
Cycloheximide cs: affects cycloheximide protein synthesis inhibition readout, counter-screen | cell reporter, cycloheximide protein synthesis inhibition counterscreen | max response, % | 300,000 compounds, 12% hits; in the data active means max response mostly above about 13%, no sharp cut-off; inactive means mostly below about 14%; further: read at 38.3 µM for the half of the compounds with a filed dose
Of the large screens only hits and unclear results are named; the others gave an inactive call. Unless noted, the call rests on the fitted dose curve; in most records, active means well fitted curve in the direction sought with a large enough effect; inconclusive means small, poorly fitted or top-dose-only effect, or another doubt; inactive means no such curve, though single readings can be large; an effect the other way counts as inactive or inconclusive.

O=C1CSC(c2cn(-c3ccccc3)nc2-c2cc3ccccc3o2)N1Cc1ccccc1 (stereo not given)	none
O=C(Nc1ncccc1O)c1ccc2ccccc2c1	none (no result: FBPA Giardia inh)
COc1ccc(OC(=O)c2cccnc2)cc1	none
COc1ccc(CCNC(=O)CN2c3cccc4cccc(c34)S2(=O)=O)cc1OC	none
CCSC1=NC2(CCN(C(=O)NC3CCCCC3)CC2)N=C1c1ccc(C)cc1	none (no result: LmPK inhibitor, FBPA Giardia inh, Shiga toxin inh, Cycloheximide cs)
Cc1ccc(-c2nn(-c3ccccc3)cc2C2SCC(=O)N2Cc2ccccc2)o1 (stereo not given)	Sm TGR block 11µM
Cc1cc(C(=O)CNCc2ccco2)c(C)n1-c1ccc(F)cc1	FBPA Giardia inh inconclusive, Shiga toxin inh 74, Sm TGR block inconclusive, Cycloheximide cs 38
O=C(CN1CCN(S(=O)(=O)c2ccccc2)CC1)N1CCCCC1	none (no result: LmPK inhibitor, FBPA Giardia inh, Shiga toxin inh, Cycloheximide cs)
Cc1snc(SCc2ccc(F)cc2)c1C#N	none
Nc1nc(-c2ccc(F)cc2)cs1	FBPA Giardia inh inconclusive (no result: Sm TGR block)
O=C(CC1SC(N2CCOCC2)=NC1=O)Nc1ccc(Cl)cc1 (stereo not given)	Sm TGR block inconclusive (no result: LmPK inhibitor, FBPA Giardia inh, Shiga toxin inh, Cycloheximide cs)
O=C(c1ccc([N+](=O)[O-])cc1)N(C1=NCCCCS1)c1ccccc1	none
O=C(NCc1ccncc1)c1cccc(S(=O)(=O)N2CCc3ccccc32)c1	Sm TGR block 28.2µM (no result: LmPK inhibitor, FBPA Giardia inh, Shiga toxin inh, Cycloheximide cs)
COc1ccccc1C(=O)Nc1cc(-c2ccc(C)cc2)no1	Shiga toxin inh 83, Cycloheximide cs 25
CCOc1ccccc1C(=O)N[C@H](C(=O)OCC(=O)Nc1nnc(-c2ccccc2)o1)C(C)C	none (no result: LmPK inhibitor, FBPA Giardia inh, Shiga toxin inh, Sm TGR block, Cycloheximide cs)
O=[N+]([O-])c1cccc(N=NN(CCO)c2cccc([N+](=O)[O-])c2)c1	none
CC(=O)N(C)c1ccc(NC(=O)C(Sc2ccccc2)c2ccccc2)cc1 (stereo not given)	Shiga toxin inh 43, Cycloheximide cs 18
CCC(C)NC(=O)/C=C/c1cccs1 (stereo not given)	none
CC(=O)Oc1ccc(C(=O)[C@H]2[C@H]3C(=O)N(c4ccc5ccccc5c4)C(=O)[C@H]3[C@@H]3C=CC=NN32)cc1	Cycloheximide cs 37.1
O=C(COC(=O)c1ccc([N+](=O)[O-])o1)Nc1ncc(Cl)cc1Cl	none (no result: LmPK inhibitor, FBPA Giardia inh, Shiga toxin inh, Sm TGR block, Cycloheximide cs)
CCOc1ccc(CNCCCSc2nnnn2C)cc1OC	none (no result: LmPK inhibitor, FBPA Giardia inh, Shiga toxin inh, Cycloheximide cs)
O=C(NCc1ccco1)C(c1ccncc1)N(CCC1=CCCCC1)C(=O)Cn1nnc2ccccc21 (stereo not given)	Sm TGR block 45µM
CCCCN1C(=O)C(=O)N(CC(=O)N2N=C3/C(=C/c4ccco4)CCCC3C2c2ccco2)C1=O (stereo not given)	Shiga toxin inh 49, Sm TGR block inconclusive, Cycloheximide cs 20
O=C(Oc1cccc2cccnc12)c1cccs1	FBPA Giardia inh inconclusive, Cycloheximide cs 21
CCCCN1C(=O)CC(Sc2ccccc2C(=O)O)C1=O (stereo not given)	Sm TGR block 20µM
O=S(=O)(/N=C(/Nc1ccccn1)c1ccccc1)c1ccc(F)cc1	Shiga toxin inh 22
CCC(C)(C)NC(=S)Nc1ccc(-c2nc3ccc(C)cc3s2)cc1	Shiga toxin inh 82, Cycloheximide cs 44
C/C(=C\c1ccccc1F)C1Nc2cccc3cccc(c23)N1	Sm TGR block inconclusive (no result: LmPK inhibitor, FBPA Giardia inh, Shiga toxin inh, Cycloheximide cs)
O=c1c2ccccc2oc2cc(NCCCN3CCOCC3)ccc12	Shiga toxin inh 34.9, Cycloheximide cs 40.1
Cc1cc2cc(C(c3nnnn3C(C)(C)C)N(Cc3ccco3)CC3CCCO3)c(=O)[nH]c2cc1C (stereo not given)	Sm TGR block inconclusive (no result: FBPA Giardia inh, TbPYK inhibitor)
Nc1cc([N+](=O)[O-])cc2oc(-c3ccccc3)cc12	Shiga toxin inh 53, Cycloheximide cs 53
CSCCC(NC(=O)c1ccccc1Cl)C(=O)N1CCN(c2ccccn2)CC1 (stereo not given)	none (no result: LmPK inhibitor, FBPA Giardia inh, Shiga toxin inh, Sm TGR block, Cycloheximide cs)
CCOc1ccc(NS(=O)(=O)c2ccc(C(=O)NCC(c3cccs3)N3CCOCC3)cc2)cc1 (stereo not given)	none (no result: LmPK inhibitor, FBPA Giardia inh, Shiga toxin inh, Cycloheximide cs)
O=C1NC[C@@H](CCCCN2C[C@H](Cc3ccccc3)N(CCC3CCCCC3)C(=O)C2=O)N(CC2CCCCC2)C1=O	none (no result: LmPK inhibitor, FBPA Giardia inh, Shiga toxin inh, Sm TGR block, Cycloheximide cs)
COc1ccc(NC(=O)CN2CCCCC2)c([N+](=O)[O-])c1	Shiga toxin inh 55.7, Cycloheximide cs 30.4
Nc1c(Cl)nc(-c2ccccc2)nc1Cl	Cycloheximide cs 14
COc1ccc(C2C(CC(=O)O)=C(Nc3ccccc3)C(=O)N2c2ccccc2)cc1 (stereo not given)	Sm TGR block inconclusive, Cycloheximide cs 36.9

Screening results deposited in PubChem by National Center for Advancing Translational Sciences (NCATS).
